{"source": "PubChem BioAssay (NCATS)", "note": "Records with an inconclusive call do not appear. Active and inactive are the calls of the source. Unless noted, calls follow the shape of the dose curve; as a rule, active = well fitted curve in the direction sought with a large enough effect; inconclusive = small, poorly fitted or top-dose-only effect, or another doubt; inactive = no such curve, though single readings can be large; an effect the other way counts as inactive or inconclusive. For activity change % (negative = inhibition) in this document: % is scaled to controls: 0 for no effect and ±100 for the full control effect.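 For activity change, negative = cytotoxicity in this document: cellular ATP luminescence as a viability measure; plate controls were DMSO-treated cells for no effect and cell-free wells for full effect; nearly all actives have a fitted effect of over 70% in size.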 For activity change, negative = inhibition in this document: nearly all actives have a fitted effect of over 70% in size.", "data": [{"test_system": "not listed separately", "test": "qHTS assay for small molecule agonists of retinoid X receptor alpha signaling (AID 588544; calls by dose curve)", "conditions": "HEK293T RXRa-UAS-bla, beta-lactamase reporter, 18 h; 530 nm emission", "units": {"max response": "%"}, "values": [{"molecule": "C[C@]12CC[C@@H]3c4ccc(O)cc4CC[C@H]3[C@H]1CC[C@H]2O", "max response": 14}, {"molecule": "Cc1cc(O)c2c(c1)C(=O)c1cccc(O)c1C2=O", "max response": 0.103}, {"molecule": "O=C1c2cccc(O)c2C(=O)c2c(O)cc(CO)cc21", "max response": 11.8}, {"molecule": "OC[C@@H](O)[C@@H](O)[C@H](O)[C@@H](O)CO", "max response": -9.11}]}, {"biological_target": "Retinoic acid receptor RXR-alpha (Homo sapiens) (UniProt P19793)", "sequence (P19793 whole entry, looked up)": "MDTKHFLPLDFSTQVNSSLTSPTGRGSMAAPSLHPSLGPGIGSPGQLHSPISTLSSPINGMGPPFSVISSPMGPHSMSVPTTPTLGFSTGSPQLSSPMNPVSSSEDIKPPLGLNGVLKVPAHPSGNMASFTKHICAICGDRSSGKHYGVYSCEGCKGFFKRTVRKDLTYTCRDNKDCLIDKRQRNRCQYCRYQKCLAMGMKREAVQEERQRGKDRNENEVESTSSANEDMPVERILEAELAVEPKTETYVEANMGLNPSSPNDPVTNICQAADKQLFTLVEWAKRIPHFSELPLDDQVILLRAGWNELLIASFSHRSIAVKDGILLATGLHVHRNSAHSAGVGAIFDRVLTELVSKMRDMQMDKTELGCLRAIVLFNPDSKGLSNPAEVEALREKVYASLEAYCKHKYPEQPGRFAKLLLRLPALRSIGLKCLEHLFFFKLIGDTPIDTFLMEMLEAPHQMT", "test": "qHTS assay for small molecule agonists of retinoid X receptor alpha signaling (AID 588544);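 as to activation: 0% = DMSO basal wells and 100% = reference agonist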", "conditions": "HEK293T RXRa-UAS-bla, beta-lactamase reporter, 18 h; series mostly up to 76.7 µM; activation: at the top concentration", "values": [{"molecule": "C[C@]12CC[C@@H]3c4ccc(O)cc4CC[C@H]3[C@H]1CC[C@H]2O", "activation": "-27.6% (inactive)"}, {"molecule": "Cc1cc(O)c2c(c1)C(=O)c1cccc(O)c1C2=O", "activation": "5.84% (inactive)"}, {"molecule": "O=C1c2cccc(O)c2C(=O)c2c(O)cc(CO)cc21", "activation": "-5.46% (inactive)"}, {"molecule": "OC[C@@H](O)[C@@H](O)[C@H](O)[C@@H](O)CO", "activation": "23.2% (inactive)"}]}, {"biological_target": "Thyroid hormone receptor beta (Homo sapiens) (UniProt P10828)", "sequence (P10828 whole entry, looked up)": "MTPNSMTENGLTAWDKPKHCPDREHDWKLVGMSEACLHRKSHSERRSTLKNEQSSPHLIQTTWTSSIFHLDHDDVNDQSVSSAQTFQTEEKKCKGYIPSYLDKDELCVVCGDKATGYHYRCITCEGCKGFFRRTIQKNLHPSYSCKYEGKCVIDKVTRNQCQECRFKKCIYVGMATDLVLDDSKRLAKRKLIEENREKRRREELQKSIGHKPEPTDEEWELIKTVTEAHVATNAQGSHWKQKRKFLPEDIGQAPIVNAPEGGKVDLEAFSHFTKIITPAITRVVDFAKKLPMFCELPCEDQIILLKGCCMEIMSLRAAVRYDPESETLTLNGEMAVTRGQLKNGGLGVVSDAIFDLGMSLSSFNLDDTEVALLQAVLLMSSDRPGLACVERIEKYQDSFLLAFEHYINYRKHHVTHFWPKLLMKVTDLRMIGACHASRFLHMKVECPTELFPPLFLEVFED", "test": "qHTS assay for small molecule agonists of thyroid hormone receptor beta signaling (AID 588545; calls by dose curve)", "conditions": "TR-UAS-bla GripTite HEK 293, beta-lactamase ratio, agonist mode, 18 h, percent of T3 response, DMSO as zero; series mostly up to 76.7 µM; activation: at the top concentration", "procedure,_shortened": "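Efficacy and EC50 values derive from Hill fits of qHTS titration data, normalized to 10 nM T3 and DMSO-only wells. HEK 293 reporter cells were stimulated for 18 hrs at 37 C, with beta-lactamase activity measured by CCF4 fluorescence.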", "values": [{"molecule": "C[C@]12CC[C@@H]3c4ccc(O)cc4CC[C@H]3[C@H]1CC[C@H]2O", "activation": "-13.1% (inactive)"}, {"molecule": "O=C1c2cccc(O)c2C(=O)c2c(O)cc(CO)cc21", "activation": "-2.89% (inactive)"}, {"molecule": "CC(C=CC1=C(C)CCCC1(C)C)=CC=CC(C)=CC(=O)Nc1ccc(O)cc1", "activation": "-5.13% (inactive)"}, {"molecule": "OC[C@@H](O)[C@@H](O)[C@H](O)[C@@H](O)CO", "activation": "-4.93% (inactive)"}]}, {"test_system": "not listed separately", "test": "qHTS assay for small molecule antagonists of retinoid X receptor alpha signaling (AID 588546; active = well fitted inhibition curve with a large enough effect in the signal ratio, with a control signal flat, not every such curve was filed as active; the % refers to the signal ratio; also: % is scaled to controls: 0 for no effect and ±100 for the full control effect)", "conditions": "HEK293T RXRa-UAS-bla, beta-lactamase ratio, antagonist mode; measured here: W530 green channel, cytotoxicity proxy", "procedure,_shortened": "(§1)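 Beta-lactamase reporter inhibition, read as CCF4 fluorescence ratio (ex 405, em 460/530 nm) after 2 h at RT. HEK293T UAS-bla cells, 2500/well, were stimulated with 9-cis-RA at 500 or 100 nM final alongside test compound for 18 h at 37 C.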", "units": {"max response": "%"}, "values": [{"molecule": "C[C@]12CC[C@@H]3c4ccc(O)cc4CC[C@H]3[C@H]1CC[C@H]2O", "max response": 6.57}, {"molecule": "Cc1cc(O)c2c(c1)C(=O)c1cccc(O)c1C2=O", "max response": -3.99}, {"molecule": "O=C1c2cccc(O)c2C(=O)c2c(O)cc(CO)cc21", "max response": -0.0097}, {"molecule": "OC[C@@H](O)[C@@H](O)[C@H](O)[C@@H](O)CO", "max response": -4.07}]}, {"biological_target": "Retinoic acid receptor RXR-alpha (Homo sapiens) (UniProt P19793)", "test": "qHTS assay for small molecule antagonists of retinoid X receptor alpha signaling (AID 588546)", "conditions": "HEK293T RXRa-UAS-bla, beta-lactamase ratio, antagonist mode", "procedure,_shortened": "as §1", "values": [{"molecule": "C[C@]12CC[C@@H]3c4ccc(O)cc4CC[C@H]3[C@H]1CC[C@H]2O", "max response": "-12.2% (inactive)"}, {"molecule": "Cc1cc(O)c2c(c1)C(=O)c1cccc(O)c1C2=O", "max response": "11.5% (inactive)"}, {"molecule": "O=C1c2cccc(O)c2C(=O)c2c(O)cc(CO)cc21", "max response": "15.1% (inactive)"}, {"molecule": "OC[C@@H](O)[C@@H](O)[C@H](O)[C@@H](O)CO", "max response": "-2% (inactive)"}]}, {"biological_target": "Thyroid hormone receptor beta (Homo sapiens) (UniProt P10828)", "test": "qHTS assay for small molecule antagonists of thyroid hormone receptor beta signaling (AID 588547; active = well fitted inhibition curve with a large enough effect in the signal ratio, with a control signal flat, not every such curve was filed as active; the % refers to the signal ratio)", "conditions": "TR-UAS-bla HEK293, beta-lactamase ratio, antagonist mode, 18 h", "procedure,_shortened": "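TR-UAS-bla GripTite HEK293 cells in 2% charcoal/dextran FBS medium were preincubated 4 h at 37 C, given compound (0.59 nM to 92 uM) plus 0.4 nM T3 (final) for 18 h, then CCF4 for 2 h at RT; Hill fit gave IC50.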", "values": [{"molecule": "C[C@]12CC[C@@H]3c4ccc(O)cc4CC[C@H]3[C@H]1CC[C@H]2O", "activity change % (negative = inhibition)": "-1.66% (inactive)"}, {"molecule": "Cc1cc(O)c2c(c1)C(=O)c1cccc(O)c1C2=O", "activity change % (negative = inhibition)": "3.18% (inactive)"}, {"molecule": "O=C1c2cccc(O)c2C(=O)c2c(O)cc(CO)cc21", "activity change % (negative = inhibition)": "26.1% (inactive)"}, {"molecule": "OC[C@@H](O)[C@@H](O)[C@H](O)[C@@H](O)CO", "activity change % (negative = inhibition)": "1.79% (inactive)"}]}, {"biological_target": "Luciferin 4-monooxygenase (Photinus pyralis) (UniProt P08659)", "sequence (P08659 whole entry, looked up)": "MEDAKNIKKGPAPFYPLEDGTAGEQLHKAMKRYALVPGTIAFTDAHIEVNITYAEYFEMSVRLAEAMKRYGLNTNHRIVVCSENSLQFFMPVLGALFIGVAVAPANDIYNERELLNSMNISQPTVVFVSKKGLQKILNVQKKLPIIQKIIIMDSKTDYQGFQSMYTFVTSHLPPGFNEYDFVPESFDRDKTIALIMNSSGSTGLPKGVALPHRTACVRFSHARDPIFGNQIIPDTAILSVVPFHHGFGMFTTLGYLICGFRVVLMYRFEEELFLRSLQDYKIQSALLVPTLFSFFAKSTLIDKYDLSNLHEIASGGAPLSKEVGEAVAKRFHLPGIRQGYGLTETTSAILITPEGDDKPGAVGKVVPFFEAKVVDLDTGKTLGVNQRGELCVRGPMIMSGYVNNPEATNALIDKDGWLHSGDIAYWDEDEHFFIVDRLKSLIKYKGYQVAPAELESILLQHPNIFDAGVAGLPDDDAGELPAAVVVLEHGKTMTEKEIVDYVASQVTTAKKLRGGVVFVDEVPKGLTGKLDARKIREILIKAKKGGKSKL", "test": "Biochemical firefly luciferase enzyme assay for NPC (AID 624030)", "conditions": "purified P. pyralis luciferase, luminescence, 5 min; series mostly up to 58.6 µM; activity change, negative = inhibition: at the top concentration", "procedure,_shortened": "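Counter-screen for direct inhibition of the luciferase enzyme by approved-drug library compounds, run at 10 nM enzyme in 50 mM Tris acetate (final). Luminescence was read within 5 min of enzyme-buffer addition and normalized to PTC124 versus DMSO (0%).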", "values": [{"molecule": "CCCCCCCCCCCC(CC1OC(=O)C1CCCCCC)OC(=O)C(CC(C)C)NC=O", "note": "(configuration not stated)", "activity change, negative = inhibition": "-1.47% (inactive)"}, {"molecule": "Cc1onc(-c2ccccc2)c1C(=O)N[C@@H]1C(=O)N2[C@@H](C(=O)O)C(C)(C)S[C@@H]12", "activity change, negative = inhibition": "0.469% (inactive)"}, {"molecule": "C#CCC(Cc1cnc2nc(N)nc(N)c2n1)c1ccc(C(=O)N[C@@H](CCC(=O)O)C(=O)O)cc1", "note": "(some centres not stated)", "activity change, negative = inhibition": "-3.68% (inactive)"}, {"molecule": "COc1ccc2c(c1OC)C(=O)OC2[C@H]1c2c(cc3c(c2OC)OCO3)CCN1C", "note": "(some centres not stated)", "activity change, negative = inhibition": "4.08% (inactive)"}, {"molecule": "Nc1ccn(C[C@@H](CO)OCP(=O)(O)O)c(=O)n1", "activity change, negative = inhibition": "0.775% (inactive)"}, {"molecule": "O=C1c2c(O)cccc2[C@@H]([C@@H]2O[C@H](CO)[C@@H](O)[C@H](O)[C@H]2O)c2cc(CO)cc(O)c21", "activity change, negative = inhibition": "-13.6% (inactive)"}, {"molecule": "CC1(C)[C@H](O[C@H]2O[C@H](C(=O)O)[C@@H](O)[C@H](O)[C@H]2O[C@@H]2O[C@H](C(=O)O)[C@@H](O)[C@H](O)[C@H]2O)CC[C@@]2(C)[C@H]1CC[C@]1(C)[C@H]2C(=O)C=C2[C@H]3C[C@@](C)(C(=O)O)CC[C@]3(C)CC[C@]21C", "activity change, negative = inhibition": "-15.5% (inactive)"}, {"molecule": "CCCCCCCCCCCCCCCC(=O)OC[C@@H](NC(=O)C(Cl)Cl)[C@H](O)c1ccc([N+](=O)[O-])cc1", "activity change, negative = inhibition": "-6.27% (inactive)"}, {"molecule": "COc1ccc([C@@H]2CNC(=O)C2)cc1OC1CCCC1", "activity change, negative = inhibition": "0.525% [at 24.9 µM] (inactive)"}, {"molecule": "N[C@H]1CN(c2c(F)cc3c(=O)c(C(=O)O)cn(C4C[C@@H]4F)c3c2Cl)CC12CC2", "note": "(some centres not stated)", "activity change, negative = inhibition": "-0.878% (inactive)"}, {"molecule": "C[C@H]1C[C@H]2[C@@H]3CCC4=CC(=O)C=C[C@]4(C)[C@@H]3C(=O)C[C@]2(C)[C@@]1(O)C(=O)CO", "activity change, negative = inhibition": "1.83% (inactive)"}, {"molecule": "Nc1ccn(C2CO[C@H](CO)O2)c(=O)n1", "note": "(some centres not stated)", "activity change, negative = inhibition": "-0.408% (inactive)"}, {"molecule": "CCCCCCCN(CC)CCCC(O)c1ccc(NS(C)(=O)=O)cc1", "note": "(configuration not stated)", "activity change, negative = inhibition": "0.134% (inactive)"}, {"molecule": "O=C(O)C(=O)Nc1cccc(C2=NN=N[N]2)c1", "activity change, negative = inhibition": "-7.23% (inactive)"}, {"molecule": "COC1=C(OC)C(=O)C(CC=C(C)CCC=C(C)CCC=C(C)CCC=C(C)CCC=C(C)CCC=C(C)CCC=C(C)CCC=C(C)CCC=C(C)CCC=C(C)C)=C(C)C1=O", "activity change, negative = inhibition": "0.937% (inactive)"}, {"molecule": "CCC(C(=O)O)C1CCC(C)C(C(C)C(O)C(C)C(=O)C(CC)C2OC3(C=CC(O)[C@@]4(CC[C@](C)(C5CC[C@@](O)(CC)C(C)O5)O4)O3)C(C)CC2C)O1", "note": "(some centres not stated)", "activity change, negative = inhibition": "0.131% (inactive)"}, {"molecule": "Nc1nc2c(c(=O)[nH]1)N(C=O)[C@H](CNc1ccc(C(=O)N[C@@H](CCC(=O)O)C(=O)O)cc1)CN2", "activity change, negative = inhibition": "21.6% [at 24.9 µM] (inactive)"}, {"molecule": "OCC(O)C(O)C(O)CO", "note": "(configuration not stated)", "activity change, negative = inhibition": "0.378% (inactive)"}]}, {"test_system": "not listed separately", "test": "S16 Schwann cell viability assay (CellTiter-Glo assay) (AID 624031)", "conditions": "S16 rat Schwann cells viability, 24 h; series mostly up to 57.5 µM; activity change, negative = cytotoxicity: at the top concentration", "procedure,_shortened": "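Native S16 rat Schwann cells in DMEM/10% FBS without phenol red were incubated overnight, then exposed to compounds for 24 h at 37 °C/5% CO2. Viability was read as ATP luminescence (CellTiter-Glo), normalized to no-cell wells and DMSO (0%).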", "values": [{"molecule": "COc1ccc2c(c1OC)C(=O)OC2[C@H]1c2c(cc3c(c2OC)OCO3)CCN1C", "note": "(some centres not stated)", "activity change, negative = cytotoxicity": "-0.549% (inactive)"}, {"molecule": "COc1ccc([C@@H]2CNC(=O)C2)cc1OC1CCCC1", "activity change, negative = cytotoxicity": "15.3% [at 25.7 µM] (inactive)"}, {"molecule": "COc1cccc2c1C(=O)c1c(O)c3c(c(O)c1C2=O)C[C@@](O)(C(=O)CO)C[C@@H]3O[C@H]1C[C@H](N)[C@H](OC2CCCCO2)[C@H](C)O1", "note": "(some centres not stated)", "activity change, negative = cytotoxicity": "-9.14% (inactive)"}, {"molecule": "Nc1nc2c(c(=O)[nH]1)N(C=O)[C@H](CNc1ccc(C(=O)N[C@@H](CCC(=O)O)C(=O)O)cc1)CN2", "activity change, negative = cytotoxicity": "9.61% [at 25.7 µM] (inactive)"}, {"molecule": "OCC(O)C(O)C(O)CO", "note": "(configuration not stated)", "activity change, negative = cytotoxicity": "-2.87% (inactive)"}]}]}
